# Assay results: PubChem BioAssay AID1159580 (chemical genetic matrix, 2015)
# About 2,000 (36%) of roughly 5,500 compounds were called active. About 18% were inconclusive and are not listed. The list shows a part of the results. Values without a mark were called inactive. Cut-off read from the data, not from the text of the source: active = normalized growth mostly below about 0.91 (no sharp cut-off); inconclusive = no clear call, values can overlap the other calls; inactive = mostly above about 0.92.
# Assay: chemical genetic growth profiling, strain panel (AID 1159580);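 note: tested at 20 µM; growth read once vehicle control cultures reached saturation at 30 °C; 1 = growth at the plate median or of vehicle wells; lower values mean less growth of the strain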
# Conditions: S. cerevisiae deletion strains, growth OD
structure (smiles),measurement,setting,value
CC(=O)OCC(=O)[C@H]1CCC2C3CC=C4C[C@@H](O)CC[C@]4(C)C3CC[C@@]21C (some centres undefined),normalized growth,"locus YAL021C, strain ccr4, active compounds read low",1.04
same,normalized growth,"locus YAL026C, strain drs2, active compounds read low",0.971
same,normalized growth,"locus YAL030W, strain snc1, active compounds read low",0.993
same,normalized growth,"locus YBL061C, strain skt5, active compounds read low",0.969
same,normalized growth,"locus YBR009C, strain hhf1, active compounds read low",0.819 (active)
same,normalized growth,"locus YBR023C, strain chs3, active compounds read low",0.97
same,normalized growth,"locus YBR171W, strain sec66, active compounds read low",1
same,normalized growth,"locus YBR231C, strain swc5, active compounds read low",0.894 (active)
same,normalized growth,"locus YBR279W, strain paf1, active compounds read low",0.998
same,normalized growth,"locus YCL011C, strain gbp2, active compounds read low",0.858 (active)
same,normalized growth,"locus YCL016C, strain dcc1, active compounds read low",0.983
same,normalized growth,"locus YCL061C, strain MRC1, active compounds read low",0.893 (active)
same,normalized growth,"locus YCL069W, strain vba3, active compounds read low",0.893 (active)
same,normalized growth,"locus YCR088W, strain abp1, active compounds read low",0.965
same,normalized growth,"locus YDL005C, strain med2, active compounds read low",0.885 (active)
same,normalized growth,"locus YDL040C, strain nat1, active compounds read low",1.01
same,normalized growth,"locus YDR001C, strain nth1, active compounds read low",1.01
same,normalized growth,"locus YDR069C, strain doa4, active compounds read low",1.02
same,normalized growth,"locus YDR137W, strain rgp1, active compounds read low",0.742 (active)
same,normalized growth,"locus YDR159W, strain sac3, active compounds read low",0.753 (active)
same,normalized growth,"locus YDR195W, strain ref2",1.4 [resistant] (active)
same,normalized growth,"locus YDR297W, strain sur2, active compounds read low",1.02
same,normalized growth,"locus YDR334W, strain swr1, active compounds read low",1.01
same,normalized growth,"locus YDR335W, strain msn5, active compounds read low",0.908 (active)
same,normalized growth,"locus YDR392W, strain spt3, active compounds read low",0.142 (active)
same,normalized growth,"locus YEL003W, strain gim4, active compounds read low",0.894 (active)
same,normalized growth,"locus YEL037C, strain rad23, active compounds read low",0.999
same,normalized growth,"locus YEL061C, strain CIN8 (second series), active compounds read low",0.945
same,normalized growth,"locus YER015W, strain faa2, active compounds read low",1.01
same,normalized growth,"locus YER016W, strain bim1, active compounds read low",0.967
same,normalized growth,"locus YER111C, strain swi4, active compounds read low",0.986
same,normalized growth,"locus YER155C, strain BEM2 (second series), active compounds read low",0.337 (active)
same,normalized growth,"locus YFR010W, strain ubp6, active compounds read low",0.976
same,normalized growth,"locus YGL167C, strain pmr1, active compounds read low",1
same,normalized growth,"locus YGL173C, strain kem1, active compounds read low",0.953
same,normalized growth,"locus YGL227W, strain vid30, active compounds read low",0.935
same,normalized growth,"locus YGL240W, strain doc1, active compounds read low",0.927
same,normalized growth,"locus YGL253W, strain hxk2, active compounds read low",0.937
same,normalized growth,"locus YHR013C, strain ard1, active compounds read low",0.87
same,normalized growth,"locus YHR027C, strain rpn1, active compounds read low",1.05
same,normalized growth,"locus YHR030C, strain SLT2, active compounds read low",0.896
same,normalized growth,"locus YHR079C, strain IRE1, active compounds read low",0.915
same,normalized growth,"locus YHR142W, strain chs7, active compounds read low",0.593 (active)
same,normalized growth,"locus YJL092W, strain hpr5, active compounds read low",0.931
same,normalized growth,"locus YJL095W, strain BCK1 (second series), active compounds read low",0.97
same,normalized growth,"locus YJL095W, strain BCK1, active compounds read low",0.956
same,normalized growth,"locus YJL115W, strain asf1, active compounds read low",1.02
same,normalized growth,"locus YJL129C, strain trk1, active compounds read low",0.696 (active)
same,normalized growth,"locus YJL154C, strain vps35, active compounds read low",1.01
same,normalized growth,"locus YJL164C, strain tpk1, active compounds read low",0.853 (active)
same,normalized growth,"locus YJL166W, strain qcr8, active compounds read low",0.826 (active)
same,normalized growth,"locus YJR066W, strain TOR1, active compounds read low",0.913
same,normalized growth,"locus YKL160W, strain elf1, active compounds read low",0.946
same,normalized growth,"locus YKR026C, strain gcn3, active compounds read low",1.01
same,normalized growth,"locus YKR091W, strain srl3, active compounds read low",1.02
same,normalized growth,"locus YLL001W, strain dnm1, active compounds read low",0.829 (active)
same,normalized growth,"locus YLL026W, active compounds read low",0.935
same,normalized growth,"locus YLL041C, strain sdh2, active compounds read low",1.07 [resistant] (active)
same,normalized growth,"locus YLR027C, strain aat2, active compounds read low",0.921 (active)
same,normalized growth,"locus YLR113W, strain HOG1, active compounds read low",0.882
same,normalized growth,"locus YLR221C, strain rsa3, active compounds read low",0.816 (active)
same,normalized growth,"locus YLR258W, strain gsy2, active compounds read low",0.963
same,normalized growth,"locus YLR262C, strain YPT6 (second series), active compounds read low",0.583 (active)
same,normalized growth,"locus YLR320W, strain mms22, active compounds read low",0.435 (active)
same,normalized growth,"locus YLR342W, strain FKS1, active compounds read low",0.762 (active)
same,normalized growth,"locus YLR357W, strain rsc2, active compounds read low",1.04
same,normalized growth,"locus YLR370C, strain arc18, active compounds read low",1
same,normalized growth,"locus YLR384C, strain iki3, active compounds read low",1.02
same,normalized growth,"locus YML120C, strain ndi1, active compounds read low",0.805 (active)
same,normalized growth,"locus YMR058W, strain fet3, active compounds read low",0.924
same,normalized growth,"locus YMR125W, strain sto1, active compounds read low",0.829 (active)
same,normalized growth,"locus YMR129W, active compounds read low",0.998
same,normalized growth,"locus YMR205C, strain PFK2, active compounds read low",0.833 (active)
same,normalized growth,"locus YMR231W, strain pep5, active compounds read low",1.02
same,normalized growth,"locus YNL071W, strain lat1, active compounds read low",0.175 (active)
same,normalized growth,"locus YNL183C, strain NPR1, active compounds read low",0.956
same,normalized growth,"locus YNL209W, strain ssb2, active compounds read low",1.08 [resistant] (active)
same,normalized growth,"locus YNL248C, strain rpa49, active compounds read low",0.899
same,normalized growth,"locus YNL322C, strain KRE1 (second series), active compounds read low",1.02
same,normalized growth,"locus YNR049C, strain mso1, active compounds read low",0.991
same,normalized growth,"locus YOR001W, strain rrp6, active compounds read low",1.02
same,normalized growth,"locus YOR070C, strain gyp1, active compounds read low",1.03
same,normalized growth,"locus YOR080W, strain dia2, active compounds read low",1.01
same,normalized growth,"locus YOR083W, strain WHI5, active compounds read low",0.885 (active)
same,normalized growth,"locus YOR106W, strain vam3, active compounds read low",0.913
same,normalized growth,"locus YOR231W, strain MKK1, active compounds read low",0.942
same,normalized growth,"locus YOR265W, strain rbl2, active compounds read low",0.979
same,normalized growth,"locus YOR270C, strain vph1, active compounds read low",0.669 (active)
same,normalized growth,"locus YOR290C, strain snf2, active compounds read low",0.862 (active)
same,normalized growth,"locus YPL051W, strain arl3, active compounds read low",1
same,normalized growth,"locus YPL078C, strain atp4, active compounds read low",0.887 (active)
same,normalized growth,"locus YPL106C, strain sse1, active compounds read low",1.3 [resistant] (active)
same,normalized growth,"locus YPL240C, strain hsp82, active compounds read low",1.03
same,normalized growth,"locus YPL256C, strain CLN2, active compounds read low",0.906
